Screens from PubChem.
Most compounds without a hit are left out; they make up all but 4.8% or so of the library.
Mdm2 MdmX PPI = inhibitors of human Mdm2/MdmX interaction; 330,000 tested, 3% active; SaOS-2 split-luciferase Mdm2/MdmX complementation, luminescence; inhibition, % at 8 µM;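 active = inhibition of at least 50% at 8 µM in the primary screen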
Beta cell apopt = blocks beta cell apoptosis; INS-1E cytokine-induced death, ATP luminescence, 48 h; percent of positive-control rescue, neutral wells zero; protection from apoptosis, % (concentration not given with the values); 300,000 tested, 0.8% active; AID 435005;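 active = Every replicate reaches about 75%, or at least half do and their mean reaches it too, limit read from the data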;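 note: 0% = cytokine-treated negative control wells and 100% = positive control rescue; higher means more ATP so stronger rescue from cytokine killing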
MPTP block = inhibitors of mitochondrial permeability transition pore | isolated mouse mitochondria, Ca2+ swelling absorbance, 30 min | inhibition, % at 10 µM | 360,000 tested, 1.4% active | AID 602449;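 active = inhibition of 50% or more, scaled per plate between neutral and stimulator controls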;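 note: 0% = DMSO wells given calcium and 100% = 1 mM EGTA wells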
CSC inhib = cancer stem cell inhibition; cancer stem cell-like cells viability, luminescence; inhibition, % at 7.5 µM; 300,000 tested, 1.1% active; AID 2717; in the data active = inhibition above about 75%; tested in HMLE shEcad cells
Calb FLC = C. albicans growth modulation with fluconazole | C. albicans CaCi-2 (fluconazole-resistant clinical isolate) + fluconazole, Alamar Blue growth, 48 h | 300,000 tested, 0.57% active | growth inhibition, % (no concentration beside the values);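 active = growth inhibition above about 58% in most replicates, limit read from the data, passing the limit was not always enough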;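 note: all wells also contain fluconazole at 8 µg/ml as a sub-toxic cotreatment; 0% = median of DMSO wells and 100% = median of geldanamycin control wells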
* marks the source's active call; other numbers are inactive results; ? = inconclusive; . = not tested or not shown.

SMILES	Mdm2 MdmX PPI	Beta cell apopt	MPTP block	CSC inhib	Calb FLC
CCOC(=O)[C@]12Cc3cc(OC)ccc3[C@H]1N(C1CCCCC1)C(=O)c1ccccc12	.	.	-2.4	.	.
O=c1[nH]c2ccccc2n1C1CCN(C(CCc2ccccc2)c2nnnn2C2CCCC2)CC1 (configuration not stated)	.	.	0.5	.	.
O=P1(c2ccccc2)CC=CC1	.	.	-0.3	.	.
Clc1ccc(CCC(Cn2ccnc2)Sc2c(Cl)cccc2Cl)cc1 (configuration not stated)	41.7	16.1	1.9	85.7*	.
Cc1cccc(C)c1-n1nnnc1C(C1CC1)N1CCC2(CC1)C(=O)NCN2c1ccccc1 (configuration not stated)	.	.	-2.1	.	.
CC/C(=N\Nc1ccccc1)c1c(O)n(-c2ccc(OC)cc2)c(=O)[nH]c1=O	-6.9	1.7	2.7	75.8*	14.3
CCCCCCOc1ccc(CN2CCN(C)CC2)cc1	39.8	108.7*	-0.1	.	20.8
NP(=O)(Nc1ccccc1)Nc1ccccc1	.	.	-1.0	.	.
Cc1ccc(-c2cc(-c3ccc(C)cc3)[n+](-c3ccc(C(=O)[O-])cc3)c(-c3ccc(C)cc3)c2)cc1	36.1	97.7*	1.3	17.0	37.5
Cc1ccc(-n2c(=O)[nH]c3ccccc3c2=O)cc1[N+](=O)[O-]	.	.	0.1	.	.
c1ccc2c3c([nH]c2c1)CNCC3	-3.6	-1.2	-0.9	-7.6	-13.3
C[C@H]1O[C@@H](OC2CC[C@]3(C=O)[C@H]4CC[C@]5(C)[C@@H](C6=CC(=O)OC6)CC[C@]5(O)[C@@H]4CC[C@]3(O)C2)CC2OC(C)(C)OC21 (some centres not stated)	.	-1.6	-0.5	100.8*	0.1
CCCCn1nnnc1C(CCSC)N1CCC2(CC1)C(=O)NCN2c1ccccc1 (configuration not stated)	.	.	-0.4	.	.
O=C(Nc1ccc(C(F)(F)F)cc1)c1cccn(Cc2ccc3c(c2)OC(F)(F)O3)c1=O	21.6	-2.1	14.8	90.1*	28.6
Oc1ccc(Cl)c(Cl)c1	15.8	-8.7	1.9	2.0	.
c1ccc(CN2Cc3ccccc3-n3nncc3C2)cc1	.	.	2.0	.	.
N=C(N)c1c(O)n(C2CCCCC2)c(=O)n(C2CCCCC2)c1=O	39.3	56.9	17.0	101.7*	-5.5
CN1CCN(Cc2ccc3ccccc3c2)CC1	2.8	-7.0	-0.4	-5.7	1.0
CCCCCn1c(=O)c(C(=O)Nc2ccccc2)c(O)c2ccccc21	30.6	46.4	8.6	16.5	21.5
CCCCn1c(=O)c(C(=O)NCCc2ccccc2)c(O)c2ccccc21	6.5	-2.7	3.7	44.7	?
C[n+]1c(-c2ccccc2)cc(-c2ccc(Cl)cc2)cc1-c1ccccc1	23.1	38.5	0.2	4.0	97.0*
c1ccc2c(CN3CCCCCC3)c[nH]c2c1	22.6	99.8*	-0.2	-12.5	-0.6
O=c1[nH]c(CN2CC=C(c3ccccc3)CC2)nc2scc(-c3ccccc3)c12	8.0	-7.3	0.8	80.9*	-10.6
Nc1ccc(CCN2CCN(c3cccc(C(F)(F)F)c3)CC2)cc1	13.3	-2.2	-3.0	95.0*	.
CCN(CC)C(=O)c1ccc(NC(=O)CCCSc2ccccc2)cc1	-4.5	-5.5	-0.3	-12.2	-1.6
SMILES	Mdm2 MdmX PPI	Beta cell apopt	MPTP block	CSC inhib	Calb FLC
CCC1C2Cc3ccc(O)cc3C1(CC)CCN2C (configuration not stated)	.	.	0.1	.	.
C/C=C(\C)C(=O)N[C@@H](c1ccccc1)[C@@H](O)C(=O)O[C@H]1C[C@@]2(O)[C@@H](OC(=O)c3ccccc3)C3[C@](C)(C(=O)[C@H](OC(C)=O)C(=C1C)C2(C)C)[C@H](O)C[C@H]1OC[C@@]31OC(C)=O (some centres not stated)	40.0	4.5	0.0	-10.8	7.3
O=c1[nH]c(=O)n(Cc2ccc(F)cc2)c(O)c1/C=N/Nc1ccccc1	22.4	3.2	0.1	78.8*	-26.9
CCc1ccc(N2C(=O)NC(=O)/C(=C\C=C\c3ccco3)C2=O)cc1	49.9	9.0	1.5	115.9*	13.4
C=CC12CN(C)C3C4COC(CC41)C1(C(=O)Nc4ccccc41)C32 (configuration not stated)	.	.	0.8	.	.
CC(C)c1ccc(N2C(=O)NC(=O)/C(=C/C=C/c3ccco3)C2=O)cc1	.	64.6	-0.1	98.0*	-10.5
CCCCCC[N+](=O)[O-]	14.9	-11.0	-0.8	-8.0	.
CCOC(=O)[C@]12Cc3cc(Cl)ccc3[C@H]1N(C1CCCCC1)C(=O)c1ccccc12	.	.	-4.0	.	.
O=C(NC1CONC1=O)OCC(Cl)(Cl)Cl (configuration not stated)	13.5	41.4	-0.2	76.9*	-4.1
O=[N+]([O-])c1ccc(C[n+]2c(-c3ccccc3)cc(-c3ccccc3)cc2-c2ccccc2)cc1	-8.0	14.3	0.4	18.4	107.3*
COc1cccc(C(=O)C2CCCN(Cc3cccc4c3OCO4)C2)c1 (configuration not stated)	9.5	13.4	-0.7	1.5	107.8*
CNC(=O)C[C@H]1CC[C@@H]2NC[C@H](O)COC[C@H]2O1	.	.	0.1	.	.
CN1CCN(Cc2nc3ccccc3n2C)CC1	10.7	-2.2	1.0	-6.0	-7.7
CCOC(=O)[C@]12Cc3cc(C)ccc3[C@H]1N(C)C(=O)c1cc(OC)ccc12	.	.	-1.7	.	.
Cc1cc(-c2ccccc2)cc(C)[n+]1Cc1ccccc1	-18.5	108.9*	-1.1	-15.1	-25.0
CCCCCn1c(=O)c(C(=O)NCc2ccccc2Cl)c(O)c2ccccc21	27.5	100.5*	3.9	4.1	-5.1
COC1=CC(=O)[C@]2(C=C1OC)OC[C@@H]1Oc3c(ccc4c3C=CC(C)(C)O4)C(=O)[C@@H]12	2.1	125.9*	.	4.5	.
CCC(=NCCO)c1c(O)n(C2CCCCC2)c(=O)[nH]c1=O	5.8	-3.3	-0.5	-7.7	-5.1
O=C1NCN(c2ccccc2)C12CCN(C(c1ccccc1)c1nnnn1C1CCCC1)CC2 (configuration not stated)	.	.	-0.6	.	.
Clc1ccc(C(Cn2ccnc2)OCc2csc3c(Cl)cccc23)c(Cl)c1 (configuration not stated)	32.0	86.5*	6.1	106.9*	.
CCN(CC)C(=O)c1ccc(NC(=O)Nc2ccccc2F)cc1	-74.2	67.9	0.6	81.0*	10.5
CCCCn1nnnc1C(CC)N1CCC2(CC1)C(=O)NCN2c1ccccc1 (configuration not stated)	.	.	-0.9	.	.
CCOC(=O)c1cc2cc(OC)ccc2n1C1CCN(Cc2ccccc2)CC1	.	.	4.0	.	.
O=C1C=C2c3ccccc3CC(C(=O)O)C2CC1 (configuration not stated)	.	.	-0.5	.	.
COc1cccc(C(=O)C2CCCN(Cc3ccc4nonc4c3)C2)c1 (configuration not stated)	35.0	-2.0	0.4	-6.0	19.3
c1ccc2c3c([nH]c2c1)C1(CCNCC1)NCC3	17.8	87.5*	-4.7	-1.6	23.1
CCC(C)n1c(O)c(/C=N/Nc2ccccc2)c(=O)[nH]c1=S (configuration not stated)	7.3	1.9	3.1	82.5*	8.7
c1ccc(CN2CCc3nc4ccccc4cc3C2)cc1	-57.8	6.8	0.5	3.0	76.4*
CC(C)Nc1ccc(Nc2ccccc2)cc1	26.9	112.7*	3.0	3.5	-19.1
